Pf growth 96h – P. falciparum growth inhibition at 96 hour, primary screen for plastid delayed-death inhibitors. AID 504834. P. falciparum luciferase reporter growth, 96 h. actives 6.9% (n = 320,000). Potency, µM (highest dose often 28.7 µM), inactives show at the highest dose activity change, negative = inhibition, hits mostly inhibitors; note: potency is the fitted concentration of half-maximal effect; % is set by controls: 0 for no effect and ±100 for the full control effect
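Luminescence readout: decreased luciferase signal marks inhibited growth of reporter-expressing P. falciparum in infected red cells (2% hematocrit, 0.05% parasitemia final), exposed to compound two generations (96 h, 37 C, 5% CO2).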
Shiga inhibitor – Shiga toxin inhibition. Vero cells, Shiga toxin protein synthesis inhibition reporter. AID 2315. actives 9.2% (n = 290,000). inhibition, % at 38.7 µM; in the data active = inhibition mostly above about 28%, no sharp cut-off; inactive = mostly below about 43%; note: 0% is about no effect
Cycloheximide cs – counter-screen for Shiga toxin inhibitors: cycloheximide protein synthesis inhibition; cell reporter, cycloheximide protein synthesis inhibition counterscreen; max response, %; actives 12% (n = 300,000); in the data active = max response mostly above about 13%, no sharp cut-off; inactive = mostly below about 14%; note: read at 38.3 µM for the half of the compounds with a filed dose; 0% is about no effect
Pf growth 48h – P. falciparum growth inhibition at 48 hours (one generation); P. falciparum luciferase growth in erythrocytes, 48 h; Potency, µM (top dose mostly 28.7 µM), for the others: at the highest dose activity change, negative = inhibition, most hits filed as inhibitors; actives 5.9% (n = 310,000); note: potency is the fitted concentration of half-maximal effect; % is set by controls: 0 for no effect and ±100 for the full control effect
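Erythrocytes infected with P. falciparum carrying an integrated firefly luciferase reporter (2% hematocrit, 0.1% parasitemia final) were exposed to compounds in RPMI 1640 with 0.5% Albumax at 37 C, 5% CO2. Growth inhibition was scored as reduced luminescence.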
HCMV antiviral – human cytomegalovirus inhibition; actives 4.5% (n = 410,000); HFF cells, HCMV-luciferase reporter, 72 h; stronger effect = lower value; activity change, negative = inhibition, % at 57.5 µM; AID 1259415; in the data active = activity change below about -60%; inconclusive = no clear call, values can overlap the other calls; inactive = above about -39%; note: % is set by controls: 0 for no effect and ±100 for the full control effect
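Two-dose cell screen: HFF monolayers treated with compounds and infected with luciferase-expressing HCMV at 1 PFU/cell, 72 h at 37C, then lysed for luciferase measurement.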
* hit, by the source's call; ? = inconclusive; . = not tested or not shown; ! = not active in a repeat. Hits are enriched below; roughly 20% of the tested compounds scored in any of these assays. Unless noted, calls come from the whole dose curve; as a rule, active = well fitted inhibition curve with a large enough effect; inconclusive = small, poorly fitted or top-dose-only effect, or another doubt; inactive = no such curve, though single readings can be large or run the other way.

SMILES	Pf growth 96h	Shiga inhibitor	Cycloheximide cs	Pf growth 48h	HCMV antiviral
Cc1onc(-c2ccccc2Cl)c1C(=O)NC(C)c1ccccc1 (stereo not given)	13µM*	-1	-1	-21%	41
COc1cc(OC)c2c(-c3ccccc3)cc(=O)oc2c1C(CC(=O)N1CCN(c2ccccc2)CC1)c1ccc(N(C)C)cc1 (stereo not given)	?	-5	9	?	36
C=CCNC(=S)N(Cc1ccccc1)Cc1ccccc1	?	-27	4	-9%	-21
Brc1ccc2[nH]c3c(NCc4ccccn4)ncnc3c2c1	?	10	16	?	?
CCN1CCN(c2cc(C)c3cc(NC(=S)N4CCCC4)ccc3n2)CC1	0%	-16	-3	-11%	-33
[O-][N+]1=C(c2cccs2)CN(O)C1	1.7µM*	-19	-8	-1%	-17
COC(=O)C1=C(c2ccc(OCc3ccccc3)cc2)C[C@@H]2CC[C@H]1N2C(=O)NCc1ccccc1OC	.	.	.	.	-27
COC(=O)C1=C(C)NC(=O)/C1=C\c1cc(C)n(-c2ccccc2)c1C	?	102*	35*	0%	-6
CC(C)CC(c1nnnn1C(C)C)N1CCN(c2ccccc2)CC1 (stereo not given)	0%	4	2	-4%	26
O=c1c2[nH]c3ccccc3c2ncn1Cc1ccco1	0%	16	2	20%	16
O=C(Nc1ccccc1Br)C1CCC(=O)N1Cc1ccccc1Cl (stereo not given)	3%	-13	8	-3%	16
CCOC(=O)Cc1csc(N/N=C\c2ccccc2OC)n1	2%	50*	24*	17%	8
Cc1c(/C=N/NC(=O)c2cccnc2)c2ccccn2c1C(=O)c1ccc(F)cc1	5.2µM*	3	-3	9.3µM*	.
Cc1c(-n2cccc2C=O)cccc1[N+](=O)[O-]	-6%	-11	-4	-10%	-32
CCN(C(=O)COC(=O)/C=C/c1ccccc1)C1CCCCC1	35%	2	-4	19%	19
CNC(=O)c1ccc(Nc2nnc(-c3ccc(C(N)=O)cc3)c3ccccc23)cc1	23%	-6	-8	?	17
CSc1nc2sc3c(c2c(=O)n1-c1ccc(C)c(Cl)c1)CCN(C(C)=O)C3	.	.	.	.	-14
COc1cc(NS(=O)(=O)c2ccc(C)cc2C)cc(OC)c1OC	3.3µM*	-12	3	6.6µM*	-18
CC(C)N(CCC(=O)c1ccc2ccccc2c1)Cc1ccccc1	24%	.	.	-26%	-77*
CCc1ccccc1NC(=O)CCC(=O)N1CCSc2ccccc21	4.1µM*	-3	1	-10%	24
CN1CCC(N(CCc2ccccc2)C(=O)CCC(=O)O)CC1	2%	9	0	75%	16
Brc1ccc(COc2ncnc3ccccc23)cc1	-25%	-3	7	0%	-35
COC(=O)c1sc2nc(-c3ccco3)ccc2c1N	0%	93*	68*	0%	167
CNS(=O)(=O)c1cccc(C(=O)OCC(=O)Nc2sc3c(c2C#N)CCCCC3)c1	12%	44*	26*	22%	6
Cc1sc2ncnc(N3CCC(C(=O)Nc4ccc(C#N)cc4)CC3)c2c1C	?	.	.	?	-3
CC(C)OC(=O)C(C(=O)C(F)(F)F)c1cc(NS(=O)(=O)c2ccc3c4c(cccc24)C(=O)N3)ccc1O (stereo not given)	.	.	.	.	-9
O=C(NC1CCCCC1)c1c[nH]c2ccc(S(=O)(=O)Nc3ccccc3F)cc2c1=O	.	.	.	.	29
O=Nc1c(O)[nH]c2ccc(Cl)c(Cl)c12	.	.	.	.	-3
CCOC(=O)NC(=O)c1cn(CCNCCO)c(=O)[nH]c1=O	?	-8	-6	3%	0
O=C(CCS(=O)(=O)c1ccc(Br)cc1)NC1CCCCCC1	12µM*	-4	10	-5%	27

From PubChem BioAssay
